Potency and outcome data for 30 compounds are collected here from PubChem BioAssay (Tox21).

Results filed as inconclusive are left out. Active and inactive are the calls of the source. Unless noted, calls come from the whole dose curve.

A short description of experiment [1]: qHTS assay to identify small molecule agonists of the sonic hedgehog signaling (Shh) pathway (AID 1259368).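 Note: NIH/3T3-derived 3T3Gli1-Luc cells carrying a stable Gli1-driven firefly luciferase reporter; series mostly up to about 92 µM; nearly all actives have a fitted effect of over 15% in size.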 The method, boiled down:
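Steps: seed 3T3 Gli1-Luc cells, incubate 4 hr at 37 C, pin-transfer compounds in DMSO alongside a positive control, incubate 24 hr, add luciferase detection reagent, wait 30 min at room temperature, read luminescence.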
In general terms: qHTS replaces the single test concentration by a dilution series.

Experiment [2] in a line: qHTS assay to identify small molecule antagonists of the sonic hedgehog signaling (Shh) pathway (AID 1259369). Note: nearly all actives have a fitted effect of over 45% in size. Note: potency is the fitted concentration of half-maximal effect. The method, boiled down: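 Inhibition of Shh signalling is measured as reduced Gli1-response-element firefly luciferase output in an NIH/3T3-derived stable reporter clone stimulated with conditioned medium for 24hr.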
Experiment [3] concerns the target Estrogen receptor beta (Homo sapiens) (UniProt Q92731). Kind of experiment: qHTS assay to identify small molecule agonists of the estrogen receptor beta (ER-beta) signaling pathway (AID 1259377; active = well fitted activation curve with a large enough effect in the signal ratio in the repeat runs, not every such curve was filed as active; the % refers to the signal ratio; note: potency is the fitted concentration of half-maximal effect). The method, boiled down: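 Ratiometric beta-lactamase FRET read-out came after 2 h substrate loading at room temperature. It followed 16 h compound treatment at 37C of GripTite HEK293T cells carrying a UAS-bla reporter, plated in 2% charcoal-stripped FBS medium.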

Experiment [4] in a line: qHTS assay to identify small molecule agonists of the androgen receptor (AR) signaling pathway in the presence of an antagonist - cell viability counter screen (AID 1259379; active = well fitted curve in the direction sought with a large enough effect in the repeat runs; an effect the other way counts as inactive or inconclusive;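 note: MDA-kb2 human breast cancer cells carrying an MMTV luciferase reporter; series mostly up to about 92 µM; nearly all actives have a fitted effect of over 25% in size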). The gist of the method: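 Fluorescence from CellTiter-Fluor, added after 15 hr and read 1 hr later, gave cell viability. Cells were MDA-kb2 exposed to compounds (15 concentrations) in the presence of 3.0uM nilutamide at 37C, 0% CO2.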

Experiment [5] in a line: qHTS assay to identify small molecule agonists of the estrogen receptor beta (ER-beta) signaling pathway - cell viability counter screen (AID 1259380; active = well fitted curve in the direction sought with a large enough effect in the repeat runs; an effect the other way counts as inactive or inconclusive; note: nearly all actives have a fitted effect of over 30% in size; note: potency is the fitted concentration of half-maximal effect). The gist of the method: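 Same-well viability counter screen. Cells: ER-beta-UAS-bla HEK293T, plated 6 hr before compound, in 2% charcoal-stripped FBS. Compound exposure 16 hr, 37C; viability by CellTiter-Glo luminescence after 30 min at room temperature.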

The nature of experiment [6]: qHTS assay to identify small molecule antagonists of the estrogen receptor beta (ER-beta) signaling pathway - cell viability counter screen (AID 1259382; active = well fitted curve in the direction sought with a large enough effect in the repeat runs; an effect the other way counts as inactive or inconclusive; note: series mostly up to about 92 µM; nearly all actives have a fitted effect of over 55% in size). The gist of the method:
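Following a 6 hr plating period, HEK293T cells carrying a UAS-driven beta-lactamase reporter under ER-beta control received compounds and 1nM E2 (final). After 16 hr at 37C and 2 hr substrate loading, CellTiter-Glo luminescence indicated viability.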

Experiment [7] is described as follows: qHTS assay to identify small molecule agonists or antagonists of the thyroid stimulating hormone receptor (TSHR) signaling pathway - wild type cell line counter screen (AID 1259384). The method, boiled down:
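Counter screen in untransfected Hek293: compounds (15-point titration, triplicate) plus phosphodiesterase inhibitor Ro20-1724 added after 18 h plating; 30 min RT. Intracellular cAMP via competitive d2/cryptate immunoassay, 1 h incubation.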

Experiment [8] has as its target Estrogen receptor beta (Homo sapiens) (UniProt Q92731). The experiment is described as follows: qHTS assay to identify small molecule antagonists of the estrogen receptor beta (ER-beta) signaling pathway (AID 1259378; active = well fitted inhibition curve with a large enough effect in the signal ratio in the repeat runs, not every such curve was filed as active; the % refers to the signal ratio; note: potency is the fitted concentration of half-maximal effect). The gist of the method:
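Antagonist mode: compounds added to beta-lactamase reporter HEK293T ER-beta-UAS cells stimulated with E2 (1nM final), 16 hr at 37C. LiveBLAzer B/G FRET substrate, 2 hours room temperature, fluorescence read-out.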

The target of experiment [9] is Androgen receptor (Homo sapiens) (UniProt P10275). The experiment is described as follows: qHTS assay to identify small molecule agonists of the androgen receptor (AR) signaling pathway in the presence of an antagonist (AID 1259381). Note: nearly all actives have a fitted effect of over 15% in size. Note: potency is the fitted concentration of half-maximal effect. The method, boiled down:
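Cells are MDA-kb2 (human breast carcinoma, MMTV-luc, AR/GR responsive). Nilutamide is present at 3.0uM final throughout; compounds are added at 15 concentrations and incubated 16hr at 37C before ONE-Glo luminescence detection.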

For experiment [10], the target named is Estrogen receptor (Homo sapiens) (UniProt P03372). Kind of experiment: qHTS assay to identify small molecule agonists of the estrogen receptor alpha (ER-alpha) signaling pathway in the presence of an antagonist (AID 1259383). For activation: top concentration of the series differs between compounds. Note: nearly all actives have a fitted effect of over 15% in size. Note: potency is the fitted concentration of half-maximal effect. The method, boiled down: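 Cells are hormone-deprived for 5 days (charcoal-stripped FBS, no phenol red), plated for 24hr, spiked with 10.0nM ICI-182,780, then dosed at 15 concentrations. After 22hr at 37C, ONE-Glo luminescence reports ERE-luciferase activity.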
Chain of Estrogen receptor (Homo sapiens) (P03372 whole entry, looked up): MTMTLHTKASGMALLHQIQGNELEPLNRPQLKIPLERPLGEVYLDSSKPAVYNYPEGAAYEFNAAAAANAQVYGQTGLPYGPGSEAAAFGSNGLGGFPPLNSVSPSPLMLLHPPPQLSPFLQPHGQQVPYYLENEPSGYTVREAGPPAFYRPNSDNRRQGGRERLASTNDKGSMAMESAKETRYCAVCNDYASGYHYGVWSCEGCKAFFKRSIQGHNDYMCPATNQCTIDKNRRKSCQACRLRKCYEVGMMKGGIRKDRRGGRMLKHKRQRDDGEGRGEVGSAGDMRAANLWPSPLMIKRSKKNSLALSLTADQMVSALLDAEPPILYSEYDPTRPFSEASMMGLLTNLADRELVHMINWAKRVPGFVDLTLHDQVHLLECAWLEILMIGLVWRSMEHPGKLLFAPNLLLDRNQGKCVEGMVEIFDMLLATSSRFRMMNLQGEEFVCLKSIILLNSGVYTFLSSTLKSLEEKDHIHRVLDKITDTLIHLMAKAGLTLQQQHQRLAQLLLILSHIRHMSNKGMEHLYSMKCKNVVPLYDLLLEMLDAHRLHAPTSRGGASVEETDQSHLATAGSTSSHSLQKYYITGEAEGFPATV

Chain of Estrogen receptor beta (Homo sapiens) (Q92731 whole entry, looked up): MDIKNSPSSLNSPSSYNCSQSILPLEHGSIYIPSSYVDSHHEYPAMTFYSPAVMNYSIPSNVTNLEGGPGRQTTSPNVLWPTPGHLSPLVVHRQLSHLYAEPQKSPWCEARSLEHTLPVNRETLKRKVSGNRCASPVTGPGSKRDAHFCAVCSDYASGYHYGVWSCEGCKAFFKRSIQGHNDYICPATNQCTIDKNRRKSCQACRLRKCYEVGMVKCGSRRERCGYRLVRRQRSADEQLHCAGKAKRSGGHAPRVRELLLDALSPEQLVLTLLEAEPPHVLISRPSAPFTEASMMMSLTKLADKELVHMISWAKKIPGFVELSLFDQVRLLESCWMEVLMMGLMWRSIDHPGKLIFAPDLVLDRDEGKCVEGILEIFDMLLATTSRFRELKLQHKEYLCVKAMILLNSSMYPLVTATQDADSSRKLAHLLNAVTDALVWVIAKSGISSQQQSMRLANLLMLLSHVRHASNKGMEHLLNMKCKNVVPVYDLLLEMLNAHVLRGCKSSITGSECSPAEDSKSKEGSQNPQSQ
Chain of Androgen receptor (Homo sapiens) (P10275 whole entry, looked up): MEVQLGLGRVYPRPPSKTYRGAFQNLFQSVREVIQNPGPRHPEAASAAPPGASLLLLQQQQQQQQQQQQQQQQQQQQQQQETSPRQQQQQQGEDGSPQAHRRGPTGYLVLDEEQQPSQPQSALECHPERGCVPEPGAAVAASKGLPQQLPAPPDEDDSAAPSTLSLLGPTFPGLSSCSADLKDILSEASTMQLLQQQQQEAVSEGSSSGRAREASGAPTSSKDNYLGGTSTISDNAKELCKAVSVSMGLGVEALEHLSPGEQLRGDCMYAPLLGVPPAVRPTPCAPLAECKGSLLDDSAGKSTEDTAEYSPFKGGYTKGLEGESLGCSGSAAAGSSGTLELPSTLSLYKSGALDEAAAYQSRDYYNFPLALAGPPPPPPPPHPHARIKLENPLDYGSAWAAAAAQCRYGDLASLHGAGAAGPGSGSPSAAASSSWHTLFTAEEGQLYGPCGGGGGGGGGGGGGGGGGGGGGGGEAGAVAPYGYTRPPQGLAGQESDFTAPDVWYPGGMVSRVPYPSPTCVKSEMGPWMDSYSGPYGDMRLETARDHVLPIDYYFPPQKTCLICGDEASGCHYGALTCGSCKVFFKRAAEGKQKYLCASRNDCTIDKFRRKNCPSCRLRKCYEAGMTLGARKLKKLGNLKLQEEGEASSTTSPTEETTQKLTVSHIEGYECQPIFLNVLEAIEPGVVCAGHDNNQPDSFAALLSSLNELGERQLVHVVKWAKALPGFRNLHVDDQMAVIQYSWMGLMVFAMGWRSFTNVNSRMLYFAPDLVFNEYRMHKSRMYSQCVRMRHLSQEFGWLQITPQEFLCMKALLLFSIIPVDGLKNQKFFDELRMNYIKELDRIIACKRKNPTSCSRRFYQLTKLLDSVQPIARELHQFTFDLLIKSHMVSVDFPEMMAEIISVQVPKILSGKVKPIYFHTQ

As to `CC(=O)c1cc2c(cc1C)C(C)(C)C(C)CC2(C)C` (stereo unspecified), the Potency entry in experiment [1], in experiment [2], in experiment [3], in experiment [4] and in experiment [6] was “inactive” each time. For the same compound, the Potency in [5] is 61.1 µM (active). In addition, the compound was called inactive in experiment [7].
As for `CCOP(=S)(OCC)Oc1nc(Cl)c(Cl)cc1Cl`, the Potency entry in experiment [1], in experiment [2], in experiment [8], in experiment [4], in [9] and in experiment [6] was “inactive” each time. Further, the Potency result in experiment [10] was “inactive”. Further, the Potency in experiment [5] is 38.6 µM (active). In experiment [7], the result was inactive.
As for `O=C(N[C@H](c1ccccc1)[C@@H]1CN2CCC1CC2)c1c(Cl)ccc(C(F)(F)F)c1Cl`, the Potency result in [1] and in experiment [3] was “inactive” throughout. Also, the results for the Potency in experiment [2] and in experiment [8] were 13.9 µM (active) and 39.2 µM (active), respectively. The compound was classed as inactive in experiment [7].
Take `COC(=O)C(Cl)C(=O)OC`: the Potency entry in experiment [1], in [2], in experiment [3], in [8], in [5] and in experiment [6] was “inactive” in each case. Besides, the Potency result in experiment [10] was “inactive”. Also, in experiment [7], the compound was called inactive.
As to `CC(C)(CCl)C(=O)Cl`, the Potency entry in experiment [1], in [3], in [8], in [5] and in experiment [6] was “inactive” in each case. In experiment [2], the Potency is 12.2 µM (active). The outcome in experiment [7] was inactive.
Regarding `CC[C@H]1C[C@H]2[C@@H]3CCC4=CC(=O)CC[C@@H]4[C@H]3CC[C@]2(C)[C@H]1O`, the Potency result in [1], in experiment [2], in experiment [3], in [4], in experiment [5] and in experiment [6] was “inactive” each time. Moreover, the Potency entry in [10] was “inactive”. Moreover, the compound was classed as inactive in experiment [7].
Turning to `Nc1nc(=S)[nH][nH]1`, the Potency result in experiment [1], in experiment [2], in [3], in experiment [8], in experiment [5] and in experiment [6] was “inactive” throughout. The Potency result in experiment [10] is “inactive”. Besides, the outcome in experiment [7] was inactive.
For `C=CCN1CC[C@]23c4c5ccc(O)c4O[C@H]2C(=O)CC[C@@]3(O)[C@H]1C5`, the Potency result in [1], in experiment [2], in experiment [3], in [4], in [5] and in [6] was “inactive” throughout.
`O=[Se]=O`: the Potency result in [1], in experiment [2], in [3], in experiment [8], in [5] and in experiment [6] was “inactive” each time. For the same compound, the Potency entry in experiment [10] was “inactive”. Further, in [7], the call was inactive.
In the case of `O=S(=O)(O)C(F)(F)C(F)(F)C(F)(F)C(F)(F)F`, the Potency entry in [1], in experiment [3], in experiment [4], in [5] and in experiment [6] was “inactive” throughout. For the same compound, the Potency is 57.8 µM (active) in experiment [2] and 0.578 µM (active) in [10].
For `C=CC(=O)OCC(C)O` (stereo unspecified), the Potency entry in experiment [1], in experiment [2], in experiment [3], in experiment [4], in experiment [5] and in [6] was “inactive” each time. For the same compound, in [10], the Potency result was “inactive”. For the same compound, the compound was classed as inactive in experiment [7].
`CC(C)(C)c1cc([N+](=O)[O-])cc([N+](=O)[O-])c1O`: the Potency entry in [1], in experiment [3] and in experiment [6] was “inactive” each time. Moreover, the Potency in experiment [2] is 6.84 µM (active). In addition, the call in experiment [7] was inactive.
As for `CC(=O)[C@H]1CC[C@H]2[C@@H]3CC[C@H]4C[C@](C)(O)CC[C@]4(C)[C@H]3CC[C@]12C`, the Potency result in experiment [1], in experiment [2], in experiment [3], in [5], in experiment [6] and in experiment [10] was “inactive” throughout. The Potency in experiment [8] was 2.11 µM (active). Also, the compound was called inactive in experiment [7].
Consider `CC(C)(Cl)[N+](=O)[O-]`, for which the Potency result in experiment [1], in experiment [2], in [3], in experiment [4], in experiment [5] and in [6] was “inactive” in each case. Besides, in [7], the compound was classed as inactive.
Take `O=C(NC(=O)c1c(F)cccc1F)Nc1cc(Cl)c(Oc2ncc(C(F)(F)F)cc2Cl)c(Cl)c1`: the Potency entry in [1], in experiment [3], in experiment [9], in experiment [6] and in [10] was “inactive” in each case. Besides, the Potency in [2] was 23.3 µM (active). For the same compound, in experiment [7], the compound was classed as inactive.
Consider `COCC(C)N(C(=O)CCl)c1c(C)csc1C` (stereo unspecified), for which the Potency result in experiment [1], in [3], in experiment [4], in [5], in experiment [6] and in [10] was “inactive” each time. The Potency in experiment [2] is 30.6 µM (active).
Regarding `C[C@]12CC[C@H]3[C@@H](CCC4=CC(=O)CC[C@@H]43)[C@@H]1CC[C@@H]2OC(=O)CCC1CCCCC1`, the Potency entry in experiment [1], in [2], in [5] and in experiment [6] was “inactive” each time. Also, the Potency in experiment [3] is 1.19 µM (active); in experiment [9], 0.0422 µM (active); in [10], 1.68 µM (active).
For the compound `C[C@H]1CNCCc2ccc(Cl)cc21`, the Potency result in experiment [1], in [2], in [3], in [8] and in experiment [10] was “inactive” in each case. Further, the compound was called inactive in experiment [7].
In the case of `CCOP(=S)(OCC)Oc1cc(Cl)c(Br)cc1Cl`, the Potency result in experiment [1], in experiment [2], in [3], in [4], in experiment [5] and in experiment [9] was “inactive” in each case. Besides, the Potency entry in [6] and in experiment [10] was “inactive” throughout. For the same compound, the compound was classed as inactive in [7].
Regarding `CCc1ccc(C(=O)NN(C(=O)c2cc(C)cc(C)c2)C(C)(C)C)cc1`, the Potency result in experiment [1], in [2], in [3], in [4], in [5] and in experiment [6] was “inactive” throughout. The Potency entry in [10] was “inactive”.
Consider `C=CCOC(C)=O`, for which the Potency result in experiment [1], in [2], in [3], in experiment [5], in [9] and in [6] was “inactive” each time. Also, in [10], the Potency result was “inactive”. Besides, the compound was classed as inactive in experiment [7].
`Cn1sc(Cl)cc1=O`: the Potency result in [1], in [2], in experiment [3], in [8], in experiment [5] and in [6] was “inactive” in each case. In experiment [10], the Potency result is “inactive”. The call in [7] was inactive.
As for `C=CC(=O)OC(C)(C)C`, the Potency result in experiment [1], in [2], in experiment [3], in experiment [8], in experiment [5] and in experiment [6] was “inactive” each time. The compound was called inactive in experiment [7].
For `C=CC[C@]1(O)CC[C@H]2[C@@H]3CCC4=CC(=O)CCC4=C3C=C[C@@]21C`, the Potency result in experiment [1], in experiment [3], in experiment [5], in experiment [6] and in experiment [10] was “inactive” each time. The Potency in [2] is 13.3 µM (active). The compound was called inactive in experiment [7].
As for `CCCC(Cn1cncn1)c1ccc(Cl)cc1Cl` (stereo unspecified), the Potency entry in experiment [1], in experiment [3], in [4] and in experiment [6] was “inactive” in each case. For the same compound, the Potency in experiment [2] was 17.2 µM (active). Further, in experiment [7], the result was inactive.
`N#CCC#N`: the Potency entry in [1], in [2], in experiment [8], in experiment [4], in [9] and in [6] was “inactive” each time. For the same compound, the Potency result in experiment [10] is “inactive”. The compound was called inactive in [7].
`O=C(NC(=O)c1c(F)cccc1F)Nc1ccc(OC(F)(F)C(F)OC(F)(F)F)c(Cl)c1` (stereo unspecified): the Potency result in [1], in [2], in experiment [8], in experiment [4], in experiment [5] and in experiment [6] was “inactive” in each case. Besides, the Potency entry in [10] was “inactive”. For the same compound, the outcome in experiment [7] was inactive.
As to `CCOP(=O)(OCC)SCCSCC`, the Potency entry in [1], in [2], in experiment [8], in experiment [4], in [5] and in experiment [6] was “inactive” each time. Also, the Potency result in experiment [10] is “inactive”. The compound was classed as inactive in experiment [7].
On to `CNP(=O)(OC)Oc1ccc(C(C)(C)C)cc1Cl` (stereo unspecified), for which the Potency entry in [1], in experiment [4], in experiment [5], in experiment [6] and in experiment [10] was “inactive” in each case. Moreover, the Potency in experiment [2] is 27.3 µM (active).
Turning to `Cn1cc[n+](C)c1` (tested in a mixture with another compound), the Potency result in experiment [1], in [2], in experiment [4], in experiment [5], in experiment [6] and in experiment [10] was “inactive” in each case.
